Hits are enriched below; roughly 19% of the tested compounds scored in any of these assays.
TDP1 cell noCPT – qHTS for Inhibitors of human tyrosyl-DNA phosphodiesterase 1 (TDP1): qHTS in cells in absence of CPT. DT40 Tdp1-/- hTDP1 cells, no CPT, ATP luminescence, 48 h. Potency, µM (series often up to 46.2 µM), most hits filed as inhibitors. hit rate 15% among 420,000; further: nearly all actives have a fitted effect of over 55% in size
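Stably hTDP1-transfected Tdp1-null chicken DT40 cells were treated with library compounds minus camptothecin and grown for at least 48 hr at 37 °C, after which cellular ATP was quantified by luminescence.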
HT1080 IDH1KD tx – qHTS for induction of synthetic lethality in tumor cells producing 2HG: qHTS for the HT-1080-IDH1KD cell line; Potency, µM (highest dose often 46.1 µM), usual class: cytotoxic; hit rate 2% among 360,000; HT-1080 IDH1 knockdown viability, ATP luminescence, 48 h
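Assay cells: HT-1080 with IDH1 knockdown, 750 per well, RPMI/5% FBS. Exposure: 48 h at 37 °C following 2 h pre-incubation. Read: CellTiter-Glo luminescence; fitted concentration-response, curve class assigned.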
HT1080-NT tox – qHTS for induction of synthetic lethality in tumor cells producing 2HG: qHTS for the HT-1080-NT fibrosarcoma cell line | hit rate 1.6% among 360,000 | AID 686970, 2013 | HT-1080-NT fibrosarcoma viability, CellTiter-Glo ATP luminescence, 48 h | Potency, µM (titrated, usually from 46.1 µM), usual class: cytotoxic;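 further: NT is the 2HG producing partner of a matched IDH1 knockdown line; nearly all actives have a fitted effect of over 55% in size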
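HT-1080-NT; 750 cells/well; 5% FBS RPMI; 48 h compound, 37 degrees C; CellTiter-Glo luminescence; curve fitting and curve-class assignment.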
IL1B secr inh – qHTS for Inhibitors of Inflammasome Signaling: IL-1-beta AlphaLISA Primary Screen; AID 743279, 2014; activity change, % at 57.5 µM; THP-1 LPS/ATP IL-1B secretion, AlphaLISA, 16 h; stronger effect = lower value; hit rate 4.7% among 360,000; in the data active means activity change below about -50%; inconclusive means mostly about -30% to -49%
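Secreted IL-1B measured by AlphaLISA bead assay after 16 h compound exposure of THP-1 cells; compounds (final up to 57.5 uM) added 1 h before LPS (250 ng/mL) and ATP (1.25 mM) stimulation; lower signal means less secretion.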
TDP1 cell CPT – qHTS for Inhibitors of human tyrosyl-DNA phosphodiesterase 1 (TDP1): qHTS in cells in presence of CPT. hit rate 12% among 420,000. AID 686979, 2013. chicken DT40 Tdp1-/-;hTDP1 cells + 20 nM CPT, ATP luminescence, 48 h. Potency, µM (titrated, usually from 46.2 µM), actives largely listed as inhibitors; further: nearly all actives have a fitted effect of over 55% in size
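Chicken DT40 Tdp1-/- cells complemented with human TDP1, 400 cells/well, exposed to compounds plus 20 nM camptothecin for at least 48 h at 37 C; viability read as ATP content by CellTiter-Glo luminescence.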
Hits are given with their value; i = inactive; ? = inconclusive; nt = no result shown; ! = not confirmed by another sample. Unless noted, the call rests on the fitted dose curve; in most records, active means well fitted curve in the direction sought with a large enough effect; inconclusive means small, poorly fitted or top-dose-only effect, or another doubt; inactive means no such curve, though single readings can be large; an effect the other way counts as inactive or inconclusive.

SMILES	TDP1 cell noCPT	HT1080 IDH1KD tx	HT1080-NT tox	IL1B secr inh	TDP1 cell CPT
C=CCCN([C@H](CO)Cc1ccccc1)S(=O)(=O)c1ccccc1Br	i	i	i	i	?
NCCCCCCCCCCNS(=O)(=O)c1cccc2c(Cl)cccc12	12.6µM	nt	nt	nt	?
O=C(NCc1cccc(Cl)c1)C1Cc2c(-c3ccccc3)ccnc2O1 (stereo unspecified)	16.4µM	i	i	i	29.1µM
O=C1OC(c2ccccc2)(c2cc(Br)ccc2O)c2ccccc21 (stereo unspecified)	?	21µM	16µM	-92	18µM
COc1ccc(-c2cc(NCc3ccccn3)n3ncnc3n2)cc1	?	i	i	i	?
O=C(CCc1ccc(O)cc1)c1c(O)cc(O)cc1O[C@@H]1O[C@H](CO)[C@@H](O)[C@H](O)[C@H]1O	i	i	i	i	i
Cc1cccc(Nc2ncc3c(n2)CC(c2ccco2)CC3=O)c1 (stereo unspecified)	20.6µM	?	?	?	?
O=C(O)c1ccccc1C(=O)c1cccc2ccccc12	i	i	i	i	i
Cc1cc(C(=O)NNC(=O)c2c(-c3c(Cl)cccc3Cl)noc2C)no1	i	i	i	i	i
C[C@@H]1CN([C@@H](C)CO)C(=O)CCCn2nncc2CO[C@H]1CN(C)C(=O)C1CC1	i	i	i	i	i
CC(=O)c1c(C)oc2ccc(N(C(C)=O)S(=O)(=O)c3cccc([N+](=O)[O-])c3)cc12	?	i	i	i	21µM
CC(=O)c1ccc(Oc2cc(C)nc(NCc3ccccc3)n2)cc1	21µM	i	i	i	21µM
O=C(O)CCCCN1C(=O)/C(=C\c2ccc(OCc3ccccc3)c(OCc3ccccc3)c2)SC1=S	?	i	i	-92.8	i
CN(C)c1nc2c(N)ncnc2n1C1OC(CO)C(O)C1O (stereo unspecified)	i	i	i	i	i
CN(C)CCN=Cc1c(O)n(Cc2ccc3c(c2)OCO3)c(=O)c2ccccc12	i	i	i	-53	i
CC(C)(C)c1cc(C(=O)N/N=C/c2ccc(-c3ccccc3[N+](=O)[O-])o2)n[nH]1	?	?	i	i	?
CC(=NNC(=O)c1ccncc1)c1cccc(Cl)c1	i	i	i	i	i
CCN(CC)CCN(Cc1cc2cc(C)c(C)cc2[nH]c1=O)C(=S)NCc1ccco1	i	?	?	-142	i
C[C@H]1CCCCO[C@@H](CN(C)C(=O)NC2CCCCC2)[C@@H](C)CN([C@@H](C)CO)C(=O)c2cc(NC(=O)Cc3ccccc3)ccc2O1	18µM	i	i	i	i
COc1ccc(N2CCN(C(=O)C3CCN(S(=O)(=O)c4cn(C)cn4)CC3)CC2)cc1	i	nt	nt	nt	i
COc1ccc(C(=O)N/N=C/c2sc3ccccc3c2O)cc1	3.7µM	?	?	i	2.6µM
CCc1nc(N)c(C#N)c(-c2cccc3ccccc23)c1C	i	i	i	i	i
CC(Cc1cccnc1)NC(=O)c1cc(COc2ccc(F)cc2F)on1 (stereo unspecified)	21µM	i	i	i	16µM
O=C(CSc1nnc2ccc3ccccc3n12)c1ccc(F)cc1	16.4µM	nt	nt	nt	?
CC(=O)c1cccc(NC(=O)NC2CCCCCCC2)c1	i	i	i	i	i
SMILES	TDP1 cell noCPT	HT1080 IDH1KD tx	HT1080-NT tox	IL1B secr inh	TDP1 cell CPT
Cc1ccc(-n2nc(C(=O)N3CCN(c4cc(Cl)ccc4C)CC3)c3c4ccccc4n(C)c3c2=O)cc1	i	nt	nt	nt	i
NS(=O)(=O)c1ccc(N=Nc2c(-c3ccccc3)[nH]n(-c3nc(-c4ccccc4)cs3)c2=O)cc1	3.3µM	i	i	?	9.2µM
C=CCNc1ncnc2c1cnn2-c1ccc(C)cc1C	?	i	i	i	i
O=C(c1csnn1)N1CCC2(CCCN(Cc3cc(C(F)(F)F)cc(C(F)(F)F)c3)C2)CC1	i	nt	nt	nt	i
COc1ccccc1COn1c(=O)c(-c2ccco2)[n+]([O-])c2ccccc21	18µM	i	i	i	15µM
O=S1(=O)CC(N2CCN(Cc3ccccc3F)CC2)CN1Cc1cn(Cc2ccc(Cl)cc2)nn1 (stereo unspecified)	13µM	i	i	i	18µM
CCOC(=O)c1cc2c(ccn2C)n1Cc1ccccc1Cl	?	i	i	i	i
CC[C@H](C)C(=O)O[C@H]1CCC=C2C=C[C@H](C)[C@H](CC[C@@H]3C[C@@H](O)CC(=O)O3)[C@H]21	15µM!	7.3µM	4.1µM	i	?

Assay outcomes from PubChem.
